Measurements published in the supplement of paper PMC4466236.
Whole data set: some 33,000 sequences, median “E-score (dimensionless, -0.5 to 0.5)” near -0.058, cut for the highest 2% near 0.35. Only a selection was taken, and the highest values are over-represented in it overall.

test system: MvaT; experiment: PBM 8-mer E-score (mean of HK and ME arrays) (E-score (dimensionless, -0.5 to 0.5)); higher = stronger relative binding preference
Summary of the method: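 Full-length P. aeruginosa MvaT, with glutathione S-transferase fused to its N-terminus (cloned into pTH6838 by isothermal assembly), was tested by protein binding microarray using a previously described protocol. Two universal double-stranded 60-mer arrays (ME and HK) were used, each with a constant 25-mer primer region and a variable 35-mer region covering all 8-mers. The rank-based 8-mer E-score (-0.5 to 0.5) is the mean of the two arrays, parsed with a custom Python script.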

Row | Sequence | PBM 8-mer E-score
1 | ACATTTAA | 0.388
2 | AGGTATAA | 0.291
3 | TATTTTAA | 0.41
4 | CAAGCACG | -0.238
5 | ATAGTATA | 0.38
6 | ATCTATAC | 0.138
7 | AGCTCGAG | -0.0655
8 | CTGAATTA | 0.266
9 | GCAATAAA | 0.214
10 | CTGTTATC | 0.0487
11 | AGTATAAT | 0.336
12 | ATATTTAG | 0.342
13 | ACGACTAG | -0.185
14 | GGTATAAA | 0.339
15 | ACAATCAA | 0.21
16 | AGTTTAAA | 0.378
17 | ACTGGAAG | -0.0943
18 | ATATAACG | 0.406
19 | CTATTTAA | 0.274
20 | ATACAAAA | 0.304
21 | CTCGAGTA | -0.0253
22 | AATACATC | 0.173

Row | Sequence | PBM 8-mer E-score
23 | GAATGGCA | -0.00364
24 | ACAATATC | 0.258
25 | AAAAATAA | 0.403
26 | ACTTTTAT | 0.363
27 | AATATTTA | 0.45
28 | ATAGTAAC | 0.271
29 | AAAAACAC | 0.087
30 | AAGAGTGA | 0.00575
31 | AATTAACT | 0.354
32 | AAATTGTC | 0.22
33 | CAGGTGAG | -0.208
34 | CGTATAAG | 0.147
35 | ATCTGTGA | -0.0144
36 | AAAGTTAC | 0.212
37 | CCTACAGC | -0.247
38 | CATTATTC | 0.363
39 | GGTATTTA | 0.27
40 | ATAAACTA | 0.356
41 | CTATATAA | 0.421
42 | AATAAACT | 0.293
43 | ATGTTAAG | 0.178
44 | CGTCCAAC | -0.205

Row | Sequence | PBM 8-mer E-score
45 | AAGTTATC | 0.256
46 | CGAGGTAC | -0.301
47 | AGGACTCG | -0.265
48 | AATATAAA | 0.451
49 | ATTATACA | 0.388
50 | CGTATAAC | 0.113
51 | CGGTTGCC | -0.279
52 | ACTGCGAG | -0.0652
53 | TATTTCCA | 0.312
54 | AATAACAC | 0.331
55 | AAAATTGT | 0.269
56 | AGGATAAA | 0.22
57 | TGGCAACA | -0.122
58 | AGTGCGCA | 0.13
59 | ATAATCTG | 0.196
60 | AAGTTAAT | 0.385
61 | GACCCAGC | -0.26
62 | GTGTAATA | 0.342
63 | CCGCAGAC | -0.181
64 | AAGTAATT | 0.392
65 | CATAATCA | 0.227
66 | ACCCGGGA | -0.218

Row | Sequence | PBM 8-mer E-score
67 | GCTATTAA | 0.272
68 | GAACATTA | 0.276
69 | CAATAAAC | 0.254
70 | ATACATAC | 0.319
71 | CGGAGGGA | -0.311
72 | ACGGCAGA | -0.166
73 | AACATTTG | 0.103
74 | CAGTTAAC | 0.221
75 | AGTATATC | 0.259
76 | AAGGACCA | -0.154
77 | CTTGGTTA | 0.0108
78 | CACATTAA | 0.305
79 | GAGGAATC | -0.0683
80 | ATCATAAG | 0.161
81 | ATAAATTG | 0.369
82 | CCGCAAGA | -0.078
83 | AAATTGTT | 0.351
84 | CAGAAGGC | -0.229
85 | CTATACTC | -0.0354
86 | CTTCAACA | 0.0315
